# High-throughput results deposited in PubChem by National Center for Advancing Translational Sciences (NCATS).
# HPGD inh: HPGD (human) dehydrogenase inhibition; P15428; 4.3% of 150,000 active; purified HPGD, NADH fluorescence kinetic, PGE2 substrate; Potency, µM, without a hit: top-dose activity change, negative = inhibition, actives largely listed as inhibitors; AID 894; also: % is scaled to controls: 0 for no effect and ±100 for the full control effect
# Target sequence (P15428 whole entry, looked up): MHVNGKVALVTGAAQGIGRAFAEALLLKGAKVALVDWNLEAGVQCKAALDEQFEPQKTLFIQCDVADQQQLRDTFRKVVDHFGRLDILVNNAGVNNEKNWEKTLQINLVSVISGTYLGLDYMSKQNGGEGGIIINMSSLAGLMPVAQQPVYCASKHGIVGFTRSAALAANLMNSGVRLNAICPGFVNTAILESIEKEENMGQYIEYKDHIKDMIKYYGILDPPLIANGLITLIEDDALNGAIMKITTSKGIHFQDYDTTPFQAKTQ
#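 20 nM HPGD preincubated 15 min at room temperature with compound in 50 mM Tris-HCl pH 8, 0.01% Tween 20. Started with 1 mM NAD+ and 30 uM prostaglandin E2; NADH fluorescence (360/450 nm) read 5 times over 30-s intervals, last minus first.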
# ALDH1A1 inh: ALDH1A1 (human) enzyme inhibition; P00352; Purified ALDH1A1, NADH fluorescence, propionaldehyde substrate; Potency, µM (highest dose often 75.3 µM), inactives show at the highest dose activity, negative = inhibition, actives largely listed as inhibitors; 7.3% of 220,000 active;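 also: plate controls were no enzyme wells and a reference inhibitor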
# HTT aggregate: reduces HttQ103-GFP aggregates in PC12 cells. PC12 HttQ103-GFP aggregates, Acumen cytometry, 40 h. Potency, µM (top dose mostly 46.1 µM), without a hit: at the highest dose activity change, negative = inhibition, actives largely listed as inhibitors. 1.1% of 220,000 active; active = well fitted curve in the direction sought with a large enough effect; inconclusive = small, poorly fitted or top-dose-only effect, or another doubt; inactive = no such curve, though single readings can be large; an effect the other way counts as inactive or inconclusive; also: % is scaled to controls: 0 for no effect and ±100 for the full control effect; nearly all actives have a fitted effect of over 60% in size
#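 Read-out: GFP aggregate count by laser scanning cytometer (488 nm excitation, 500-530 nm emission, 1–25 µm objects >6 SD above background). Cells: PC12, inducible HTTex1-Q103-GFP, 100 nM tebufenozide; compounds titrated.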
# LMNA splice mod: modulators of lamin A splicing | 0.01% of 200,000 active | Potency, µM (highest dose often 46.1 µM), for inactives: top-dose ratio change, negative = inhibition, most hits filed as inhibitors | AID 1487 | HeLa LMNA splicing GFP/RFP minigene ratio, 48 h; active = well fitted inhibition curve with a large enough effect in the signal ratio, with a control signal flat, not every such curve was filed as active; inconclusive = small, poorly fitted or top-dose-only effect, or effect the other way, or a change in a side signal; the % refers to the signal ratio; also: % is scaled to controls: 0 for no effect and ±100 for the full control effect
#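 Read-out is the ratio of GFP to DsRed2 object intensity, acquired by 488 nm laser-scanning cytometry on HeLa lamin A-EGFP minigene reporter cells. Compound incubation 48 hrs at 37 °C in Opti-MEM with 2% FBS; DMSO 0.5% final.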
# HTT cytoprotect: Huntington cell model cytoprotection by ATP luminescence. PC12 HTT-Q103 induced, cytoprotection, ATP luminescence, 40 h. Potency, µM (top dose mostly 56.4 µM), inactives show cytoprotection (ATP increase), usual class: activators. 0.14% of 230,000 active; active = well fitted curve in the direction sought with a large enough effect; inconclusive = small, poorly fitted or top-dose-only effect, or another doubt; inactive = no such curve, though single readings can be large; an effect the other way counts as inactive or inconclusive; also: % of control where 0% means no effect; nearly all actives have a fitted effect of over 45% in size
#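 Compounds were screened for protection of PC12 cells against cell death after tebufenozide induction (100 nM final) of mutant Huntingtin exon 1 (Q103) fused to GFP.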
# JMJD2E inh: inhibitors of human JMJD2E histone demethylase; JMJD2E catalytic domain, FDH-coupled NADH fluorescence (FDH is formaldehyde dehydrogenase); Potency, µM (titrated, usually from 57.1 µM), for inactives: top-dose activity change, negative = inhibition, hits mostly inhibitors; 1.6% of 230,000 active; AID 2147;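 also: 0% = wells with enzyme and -100% = buffer wells without enzyme; nearly all actives have a fitted effect of over 50% in size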
# Target sequence (B2RXH2 1-337 limits assumed): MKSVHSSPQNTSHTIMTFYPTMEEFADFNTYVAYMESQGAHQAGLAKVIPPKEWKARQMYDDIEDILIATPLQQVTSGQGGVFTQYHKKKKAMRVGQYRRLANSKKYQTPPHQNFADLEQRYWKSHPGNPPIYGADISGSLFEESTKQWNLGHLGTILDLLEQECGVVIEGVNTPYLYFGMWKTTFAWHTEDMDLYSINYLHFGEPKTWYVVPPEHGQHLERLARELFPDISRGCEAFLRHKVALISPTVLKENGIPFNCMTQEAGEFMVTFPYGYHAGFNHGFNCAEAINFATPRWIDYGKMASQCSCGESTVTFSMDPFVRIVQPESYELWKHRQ
# Numbers without * were called inactive; ? = inconclusive; . = not tested or not shown; [ ] = dose if it differs, or a comment. Rows were chosen to be rich in hits. Some 9.2% of all compounds tested hit in one or more screens of this group. Unless noted, calls follow the shape of the dose curve; as a rule, active = well fitted inhibition curve with a large enough effect (not every such curve was filed as active); inconclusive = small, poorly fitted or top-dose-only effect, or another doubt; inactive = no such curve, though single readings can be large or run the other way. Potency is read from the fitted curve at half-maximal effect.
SMILES,HPGD inh,ALDH1A1 inh,HTT aggregate,LMNA splice mod,HTT cytoprotect,JMJD2E inh
Cn1nc(C(=O)OCCN2C(=O)c3ccccc3C2=O)c2ccccc2c1=O,20µM*,3.1%,-15.7%,-6.3%,0.5%,9.5%
COC(=O)C1=C(C)N(Cc2ccccc2)[C@]23O[C@](C(=O)OC)(C(=O)N2C1c1ccccc1)C1CCCC(=O)C13 (stereo not given in full),.,14.3%[13.5 µM],.,.,-18.8%[10 µM],.
COc1ccc(Cl)cc1NC(=O)COC(=O)CNC(=O)c1ccc([N+](=O)[O-])c(C)c1,-20.1%,8.9%,?,-6.4%,.,-0.7%
COc1ccc(CN(C(=O)COc2ccccc2)c2ccccc2C(=O)O)cc1,.,.,20.6%[9.22 µM],.,24.9%[10 µM],-5.3%
O=[N+]([O-])c1ccc(O)c(/C=N/Nc2nn[nH]n2)c1,.,-10.0%,0.3%,.,.,14.1µM*
CC(=O)c1ccc(-n2cc(-c3ccc(C(C)(C)C)cc3)[n+]3c2SCCC3)cc1,.,7.9%,10µM*,-21.4%[46 µM],-48.7%,2.5%
CCCCC(C=O)NC(=O)C(CC(C)C)NC(=O)OCc1ccccc1 (stereo not given),-6.8%,-0.4%,.,.,16.7%,3.4%
O=C1c2oc3ccccc3c(=O)c2C(c2cccc(O)c2)N1CCCN1CCOCC1 (stereo not given),-5.8%,?,18.1%,-6.3%,-10.4%,-0.1%
CCN(CC)CCCCNC(=O)c1ccc(Cc2nc3ccccc3[nH]2)cc1,-2.9%,-0.4%,.,.,.,.
Cc1ccc(C(=O)N/N=C/c2cn(Cc3ccccc3)c3ccccc23)cn1,.,12.6µM*,8.5%[9.22 µM],.,2.7%[10 µM],?
Cc1ccccc1C(=O)N1CCN(C(c2ccccc2)c2ccccc2)CC1,.,.,-26.8%[9.22 µM],.,11.7%[10 µM],-1.1%
CCN1CCN(CCCNC(=O)C2c3ccccc3C(=O)N(c3ccc(OC)cc3)C2c2ccc(OC)cc2)CC1 (stereo not given),.,6.6%,1.9%,-0.3%[46 µM],-40.0%,-7.8%
Cc1cc([N+](=O)[O-])cc2c1NCC1CC=CC21 (stereo not given),-2.5%,?,-9.2%,-5.4%,-0.1%[10 µM],3.9%
CCCCc1ccc(NC(=O)C2CCCO2)cc1 (stereo not given),15.8µM*,1.2%,9.9%,-6.7%,-7.8%[10 µM],0.5%
CCC(C(=O)N1CCN(c2ccccc2OC)CC1)c1ccccc1 (stereo not given),-7.8%,39.8µM*,-8.6%,?,.,-2.0%
COc1ccc(CN2CCN(CCC(C)C)C(CCO)C2)cc1Cn1cncn1 (stereo not given),.,-1.1%,8.4%[9.22 µM],1.4%[46 µM],15.0%[10 µM],5.8%
CCC(=O)C1=C(O)C(c2cccc(Oc3ccccc3)c2)CCC1=O (stereo not given),.,-10.8%,10µM*,-17.3%[46 µM],-6.4%,-6.5%
Cc1snc2sc(C(=O)c3ccc(Br)cc3)c(N)c12,-10.8%,6.0%,-16.7%,8.8%,-9.1%,7.7%
Cc1c(/C=N/Nc2ccc([N+](=O)[O-])cn2)c2ccccc2n1Cc1ccccc1,.,.,4.0%[9.22 µM],.,22.3%[10 µM],8.2%
CC(C)(C)NC(=S)N/N=C/c1cccnc1,.,.,-2.9%[9.22 µM],.,10.7%[10 µM],-0.5%
O=C(CO/N=C/c1ccccc1O)N1CCc2ccccc21,-7.8%,10µM*,3.6%,-3.5%,8.9%[10 µM],-2.3%
C=CC[C@@H]1C=C[C@@H](O/N=C\c2ccc(C(=O)N3[C@H](c4ccc(C)cc4)[C@@H](C)CC[C@H]3C(=O)OC)cc2)[C@@H](CO)O1,.,16.2%[13.5 µM],.,.,2.2%[10 µM],.
COc1ccccc1OC[C@H](O)COC(N)=O,6.2%,-11.9%[20.9 µM],10.5%[20.6 µM],?,?,?
CO[C@]12C(COC(N)=O)C3=C(C(=O)C(C)=C(N)C3=O)N1CC1NC12 (stereo not given in full),-10.8%,-3.1%,12.6µM*,.,-288.7%,?
Cc1cccc(C)c1NC(=S)NNc1ncc(C(F)(F)F)cc1Cl,-5.2%,?,-16.1%,6.6%,-0.2%,2.0%
SMILES,HPGD inh,ALDH1A1 inh,HTT aggregate,LMNA splice mod,HTT cytoprotect,JMJD2E inh
COc1ccc(OC)c(S(=O)(=O)Nc2ccc(O)c3ccccc23)c1,3.16µM*,3.55µM*,17.8µM*,?,-26.5%[10 µM],?
CC(C)OP(=O)(OC(C)C)C(Nc1ccccc1)c1cccnc1 (stereo not given),.,.,15.7%[9.22 µM],.,17.8%[10 µM],1.8%
Cc1cc2nc(-c3ccco3)cc(C(F)(F)F)n2n1,-27.8%,14.1µM*,9.4%,2.4%,3.4%[10 µM],-0.8%
O=C1/C(=C/c2ccc(F)cc2)SC(=S)N1N1CCOCC1,.,.,-20.6%[9.22 µM],.,-16.5%[10 µM],0.2%
C#CCNc1nc(C)nc2c1nnn2Cc1ccccc1F,-4.4%,11.2µM*,-26.1%[9.22 µM],11.0%,-2.6%[10 µM],1.8%
COc1ccc(/C=C/C(=O)c2ccc(C)s2)cc1,?,?,.,.,2.9%[1.9 µM],?
O=C(Nc1nccs1)C1CCCN1S(=O)(=O)c1ccc(Cl)cc1 (stereo not given),-19.2%,17.8µM*,6.5%,10.0%,-10.6%[10 µM],-4.7%
COc1cc(/C=N/NC(=S)Nc2cccc(Cl)c2C)ccc1OCC(=O)N1CC(C)OC(C)C1 (stereo not given),-21.2%,?,-7.9%,?,23.4%[1.9 µM],?
N#C/C(=C/c1ccccc1[N+](=O)[O-])c1nc(C2CC2)cs1,?,11.2µM*,5.5%,?,4.1%[10 µM],-1.6%
COc1ccc(/C=C\C(=O)NCC(=O)N/N=C/c2ccc(O)cc2O)cc1,.,.,11.6%[9.22 µM],.,7.3%[10 µM],7.08µM*
Cc1nn(Cc2ccccc2Cl)c(C)c1NC(=O)CCCn1nc([N+](=O)[O-])c(Cl)c1C,-10.4%,8.91µM*,-18.6%,-14.4%,1.7%[10 µM],3.8%
C[C@@](N)(Cc1ccc(O)c(O)c1)C(=O)O,?,-10.0%,.,?,-20.2%[40.3 µM],7.94µM*
Cc1csc(B(O)O)c1,-13.0%,-1.0%,.,.,-33.6%,14.7%
O=C1C2C3C=CC(CC3)C2C(=O)N1/N=C/c1ccc(O)cc1 (stereo not given),28.2µM*,?,0.0%,7.5%,-56.2%,-0.9%
O=C(NC(NC(=S)Nc1ccc(Cl)c(Cl)c1)C(Cl)(Cl)Cl)c1ccco1 (stereo not given),-23.6%,7.08µM*,-17.3%,1.3%,-89.8%,-8.5%
COc1ccc(Cl)cc1NC(=O)CSc1nc(=O)[nH]c2c1CCC2,.,.,.,-18.6%[46 µM],.,.
Cc1ccc(S(=O)(=O)N2CCN(C(=O)N3CCOCC3)C2c2ccc(N(C)C)cc2)cc1 (stereo not given),-15.7%,0.631µM*,-5.2%,-7.3%,15.9%[10 µM],-11.1%
Cc1ccc(C(=O)c2sc3nsc(C)c3c2N)cc1,-27.4%,14.1µM*,1.9%,12.7%,13.3%,0.2%
COc1cc(C(=O)O)nc2ccc([N+](=O)[O-])cc12,.,?,-16.2%,.,-54.1%,-18.1%
CCSc1nc2c(c(=O)[nH]c(=O)n2C)n1C/C=C(/C)Cl,?,14.1µM*,-18.9%,3.3%,1.5%,1.5%
Cc1ccc(N2CC(C(=O)O)CC2=O)cc1 (stereo not given),.,-0.4%,-11.8%[9.22 µM],9.1%[46 µM],-13.0%[10 µM],-12.1%
